Among the test systems are T-47D breast; BT-549 breast; MDA-MB-435 melanoma; SW-620 colon; MCF7 breast; HCT-116 colon; HCC-2998 colon; KM12 colon.
Holding throughout (experiment): NCI-60 one-dose screen, 48 h (100 = growth as untreated, 0 = no growth, -100 = all killed)
What all share (details): 10 µM unless noted

Molecules are shown by their SMILES. Compounds without any hit were thinned out: in the full panel of roughly 83,000, 20% have a hit.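 Results are percent growth after 48 hours of single-concentration exposure. 100 means growth as in untreated cells, lower positive values show inhibition; negative values down to -100 show cell death.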 Unmarked numbers belong to inactive results. Activity calls are given as the source filed them. The calls were made as follows: active = growth percent below 10; inactive = the rest.

`O=C(O)CCCCCCCCCCCCCCC(=O)O`: the growth with T-47D breast is 110%; in the assay on BT-549 breast, 105%; with MDA-MB-435 melanoma, 109%; in the assay with SW-620 colon, 109%; with MCF7 breast, 97%; in the assay with HCT-116 colon, 107%. Besides, the growth in the assay with HCC-2998 colon is 101%; in the assay on KM12 colon it was 102%.

As for `Cc1ccc(/C=C/C(=O)c2ccc(N)cc2)c(C)c1`, the growth is 101% in the assay on T-47D breast; 89.6% with BT-549 breast; 77% in the assay with MDA-MB-435 melanoma; -69.1% (active) with SW-620 colon; 35% in the assay on MCF7 breast; 35.8% with HCT-116 colon. In addition, the results for the growth in the assay with HCC-2998 colon and in the assay with KM12 colon were 106% and 63.3%, respectively.

Consider `O=C(NCCc1ccccn1)OCc1nc2nc(Cl)nc(N3CCOCC3)c2[nH]1`, for which the growth was 33.5% in the assay on T-47D breast; 8.16% (active) in the assay on BT-549 breast; 11.9% with MDA-MB-435 melanoma; -37.2% (active) in the assay on SW-620 colon; 15.6% in the assay with MCF7 breast; -71.8% (active) with HCT-116 colon. Further, the values for the growth with HCC-2998 colon and with KM12 colon were 77.6% and 12.2%, respectively.

For `Brc1ccc(C2CC(c3cccc(Nc4ccncc4)c3)=NN2c2ccccc2)cc1` (configuration not stated), the growth in the assay with T-47D breast was 87.8%; in the assay with BT-549 breast, 84%; in the assay with MDA-MB-435 melanoma, 70.5%; in the assay on SW-620 colon, -33.1% (active); in the assay with MCF7 breast, 24.5%; with HCT-116 colon, 77.4%. The growth in the assay on HCC-2998 colon is 19.2%; in the assay on KM12 colon, 46.9%.

Regarding `COc1cc(C2CC(c3cccc(Nc4ccncc4)c3)=NN2C(C)=O)cc(OC)c1OC` (configuration not stated), the growth with T-47D breast was 85.2%; with BT-549 breast it was 103%; with MDA-MB-435 melanoma, 18.1%; with SW-620 colon, 87.8%; with MCF7 breast, 72.6%; in the assay on HCT-116 colon, 71.2%. In addition, the growth was 95.1% with HCC-2998 colon and 69.5% in the assay with KM12 colon.

With `O=S(=O)(NCCNc1nccc(-c2c(-c3cccc(F)c3)nc3occn23)n1)c1cccc2ccccc12`, the growth in the assay on T-47D breast is 29.9%; with BT-549 breast it was 78.3%; with MDA-MB-435 melanoma it was 32.8%; in the assay on SW-620 colon, 72.1%; in the assay with MCF7 breast, 27.8%; in the assay with HCT-116 colon it was 36.1%. Further, the growth in the assay with HCC-2998 colon was 79.7%; in the assay on KM12 colon, 49.6%.

For `O=C(CSc1nc2sc3c(c2c(=O)n1Cc1ccccc1)CCCC3)N1CCN(c2ccccc2)CC1`, the growth in the assay with T-47D breast is 80.9%; with BT-549 breast, 90.1%; in the assay with MDA-MB-435 melanoma it was 101%; in the assay on SW-620 colon, 102%; in the assay with MCF7 breast, 95.5%; in the assay on HCT-116 colon, 85.4%. The growth was 103% with HCC-2998 colon and 101% with KM12 colon.

For the compound `O=C(N/N=C/c1ccncc1)c1ccccc1Nc1cccc(C(F)(F)F)c1`, the growth in the assay on T-47D breast is 58.2%; with BT-549 breast, 69.3%; in the assay with MDA-MB-435 melanoma it was 112%; in the assay on SW-620 colon it was 95.7%; in the assay with MCF7 breast it was 104%; with HCT-116 colon it was 69.2%. Further, the growth with HCC-2998 colon and with KM12 colon was 77.8% each time.

For the compound `CC(=O)c1c[nH]c2ccc(-c3ccnc(Nc4ccc(NC(=O)c5cccc(F)c5)c(CN5CCOCC5)c4)n3)cc12`, the growth was -5.6% (active) in the assay with T-47D breast; -7.43% (active) with BT-549 breast; -6.37% (active) in the assay on MDA-MB-435 melanoma; 0.335% (active) in the assay with SW-620 colon; -0.0693% (active) in the assay on MCF7 breast; 2.26% (active) in the assay on HCT-116 colon. The growth with HCC-2998 colon is 1.41% (active); with KM12 colon, -7.43% (active).

Take `C#Cc1cccc(NC(=O)Nc2cccc(N=C=S)c2)c1`: the growth in the assay on T-47D breast is 100% [8.25 µM]; with BT-549 breast it was 102% [8.25 µM]; with MDA-MB-435 melanoma, 97.3% [8.25 µM]; with SW-620 colon, 104% [8.25 µM]; in the assay with MCF7 breast, 86.1% [8.25 µM]; in the assay on HCT-116 colon, 95.5% [8.25 µM]. The growth with HCC-2998 colon was 105% [8.25 µM]; in the assay on KM12 colon it was 106% [8.25 µM].

As for `FC(F)(F)Oc1cccc(-c2cc(NCCCCCCNc3cc(-c4cccc(OC(F)(F)F)c4)nc4ccc(N5CCCC5)cc34)c3cc(N4CCCC4)ccc3n2)c1`, the growth in the assay on T-47D breast was -46.4% (active); in the assay on BT-549 breast, 105%; with MDA-MB-435 melanoma, -87.6% (active); in the assay on SW-620 colon, -78.8% (active); in the assay on MCF7 breast, -64.7% (active); in the assay with HCT-116 colon it was -66.6% (active). Moreover, the figures for the growth with HCC-2998 colon and in the assay with KM12 colon were -85.3% (active) and -90.4% (active), respectively.

In the case of `CNC(=O)c1c(NC(=O)c2ccc(C(C)C)cc2)sc2c(CN(C)C)c(O)ccc12`, the growth in the assay with T-47D breast is 80.6%; in the assay with BT-549 breast, 87.9%; with MDA-MB-435 melanoma, 89.8%; with SW-620 colon it was 17.2%; in the assay on MCF7 breast, 68.6%; in the assay on HCT-116 colon, 46.1%. Also, the growth was 55.4% in the assay with HCC-2998 colon and 66.2% in the assay with KM12 colon.

With `CCOC(=O)C1=C(C)NC(C)=C(C(=O)OCC)C1c1cc(Br)c(O)c(OC)c1`, the growth is 43.8% with T-47D breast; 15.3% in the assay on BT-549 breast; -33.7% (active) in the assay with MDA-MB-435 melanoma; 24.6% in the assay with SW-620 colon; 29.3% with MCF7 breast; 24.5% with HCT-116 colon. Also, the growth in the assay with HCC-2998 colon is 63.6%; in the assay on KM12 colon it was 23.6%.

Consider `COc1ccc2c(c1)OC1=C(C(=O)OC1)C2c1cc(OC)c(OC)c(OC)c1` (configuration not stated), for which the growth in the assay on T-47D breast is 66.3%; in the assay with BT-549 breast, 34.5%; with MDA-MB-435 melanoma, -38.5% (active); in the assay with SW-620 colon it was 23.2%; in the assay on MCF7 breast, 27.1%; in the assay on HCT-116 colon, 19.3%. Besides, the growth in the assay with HCC-2998 colon was 6.19% (active); in the assay on KM12 colon it was 13.1%.
